# In PubChem BioAssay (NCI):
# The panel holds about 83,000 compounds, 20% with a hit somewhere; the sample as a whole holds those more often.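 Growth was measured after 48 h exposure to one concentration of compound in 96-well plates. Values under 10 count as active.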 A number with no mark means an inactive call. The source made the active and inactive calls.
# What was measured:
# Test in all cases: NCI-60 one-dose screen, 48 h (100 = growth as untreated, 0 = no growth, -100 = all killed)
# Details in all cases: 10 µM unless noted
# RPMI-8226 leukemia = test system: RPMI-8226 leukemia
# OVCAR-8 ovarian = test system: OVCAR-8 ovarian
# OVCAR-5 ovarian = test system: OVCAR-5 ovarian
# OVCAR-4 ovarian = test system: OVCAR-4 ovarian
# SK-OV-3 ovarian = test system: SK-OV-3 ovarian
# OVCAR-3 ovarian = test system: OVCAR-3 ovarian
# HS 578T breast = test system: HS 578T breast
# NCI/ADR-RES ovarian = test system: NCI/ADR-RES ovarian
# T-47D breast = test system: T-47D breast
# BT-549 breast = test system: BT-549 breast
# MDA-MB-435 melanoma = test system: MDA-MB-435 melanoma
# SW-620 colon = test system: SW-620 colon
# MCF7 breast = test system: MCF7 breast
# HCT-116 colon = test system: HCT-116 colon
# HCC-2998 colon = test system: HCC-2998 colon
# KM12 colon = test system: KM12 colon
# IGROV1 ovarian = test system: IGROV1 ovarian
Compound,growth (RPMI-8226 leukemia),growth (OVCAR-8 ovarian),growth (OVCAR-5 ovarian),growth (OVCAR-4 ovarian),growth (SK-OV-3 ovarian),growth (OVCAR-3 ovarian),growth (HS 578T breast),growth (NCI/ADR-RES ovarian),growth (T-47D breast),growth (BT-549 breast),growth (MDA-MB-435 melanoma),growth (SW-620 colon),growth (MCF7 breast),growth (HCT-116 colon),growth (HCC-2998 colon),growth (KM12 colon),growth (IGROV1 ovarian)
O=C(Nn1c(NCC(=O)N2c3ccccc3Sc3ccccc32)nnc1-c1ccc(O)cc1)c1ccccc1,101%,104%,90.4%,105%,101%,114%,108%,93.7%,98.9%,98.4%,102%,105%,108%,91.7%,91.9%,104%,–
CC(=O)OC[C@H]1OC(Sc2sc(C(=O)c3ccc(C)cc3)c(N)c2-c2nc3ccccc3s2)[C@H](OC(C)=O)[C@@H](OC(C)=O)[C@@H]1OC(C)=O (some centres undefined),46.5%,58.7%,58.6%,-13.9% (active),89.9%,–,52.5%,62.9%,69.7%,83.4%,77.4%,53.4%,73.6%,39.3%,94.2%,80.6%,48.2%
BrCCCc1n(Cc2ccc3ccccc3c2)c2ccccc2[n+]1Cc1ccc2ccccc2c1,-58.8% (active),-69.2% (active),-4.99% (active),–,-38.2% (active),-71.5% (active),-48.2% (active),58.3%,-10.9% (active),-73.5% (active),-96.5% (active),-81.5% (active),-74.7% (active),-89.7% (active),-90.1% (active),-89.7% (active),-71.9% (active)
Cc1cc(=O)oc2cc(OC(=O)N3CCN(C)CC3)ccc12,108%,103%,98.7%,104%,110%,–,99.4%,104%,105%,112%,101%,100%,89.6%,99.4%,110%,101%,110%
COc1ccc(C2CC(c3ccc(Nc4ccnc5cc(Cl)ccc45)cc3)=NN2C=O)cc1 (centres undefined),30.9%,73.3%,102%,–,96.9%,52.7%,68.8%,51.7%,51.1%,63.7%,-3.72% (active),70.9%,40.3%,55.7%,57.8%,66.2%,67.5%
NC[C@@H]1O[C@H](O[C@@H]2[C@@H](CO)OC(O[C@@H]3[C@@H](O)[C@H](N)C[C@H](N)[C@H]3OC3O[C@H](CN)[C@@H](O)[C@H](O)[C@H]3N)[C@@H]2O)[C@H](N)[C@@H](O)[C@@H]1O (some centres undefined),104%,98%,104%,107%,119%,111%,111%,105%,115%,109%,102%,109%,103%,102%,108%,110%,–
CSc1ncccc1C(=O)OCC(=O)Nc1oc(C)c2c(C)n[nH]c(=O)c12,72.8%,98.6%,94.3%,–,96%,106%,104%,102%,103%,99.1%,107%,105%,84%,109%,113%,103%,-4.78% (active)
COc1cc(C(=O)/C=C/c2c(Cl)nc3sccn23)cc(OC)c1OC,40.8%,85.9%,92.6%,–,83.3%,64.5%,61%,81.4%,81.3%,81.3%,72.5%,65.8%,54.8%,52.3%,104%,56.7%,79.8%
NS(=O)(=O)c1ccc(-n2nc(C(=O)N/N=C\c3ccc(F)cc3)cc2-c2ccc(Br)cc2)cc1,94.9%,94.5%,94.9%,87.2%,88.6%,82.3%,72.1%,–,69.7%,86.1%,-1.32% (active),62.8%,55.1%,82.8%,86.9%,61.8%,–
COc1ccc(C(=O)C[C@]2(O)C(=O)Nc3c(Cl)ccc(Cl)c32)cc1,20.1%,33.1%,52.1%,48.4%,33.1%,–,-3.94% (active),14.1%,29.9%,49.8%,-40.9% (active),21.4%,19.7%,17%,–,47.6%,34.8%
O=C1NC(=O)C(Cn2cnc3ccccc32)N1 (centres undefined),–,106%,110%,105%,101%,103%,107%,101%,106%,–,100%,99.3%,92.1%,109%,103%,102%,105%
c1cc2nc(-c3cn[nH]c3)c3c(c2cc1-c1cn[nH]c1)C1CCC3C1 (centres undefined),–,59.3%,67.8%,83.9%,60.2%,75.5%,23.2%,64.8%,37.6%,62%,75.3%,77.5%,49.2%,61.5%,84.5%,37.8%,48.6%
NS(=O)(=O)c1ccc(-n2nc(-c3ccc(Cl)cc3)c3ccccc3c2=O)cc1,–,96.9%,93.7%,93.7%,96.9%,108%,88.7%,86.2%,76.8%,157%,112%,105%,88.6%,88.2%,107%,97.1%,75.5%
Brc1ccc2[nH]cc(-c3nc(-c4c[nH]c5ccncc45)cs3)c2c1,–,-64.5% (active),38.9%,-77.8% (active),87.6%,-91.6% (active),-48.4% (active),14.1%,-48.3% (active),87.8%,-90.8% (active),-76.7% (active),-63.3% (active),-93.7% (active),-79.3% (active),-81.9% (active),-86.5% (active)
N#Cc1c(-c2ccc(Cl)cc2)nc2c(c(-c3ccccc3)nn2-c2ccccc2)c1-c1ccc(O)cc1,–,49.9%,84%,64.7%,96.9%,48.3%,26.5%,57.9%,55.4%,62.3%,49%,54.4%,19.6%,14.3%,84.9%,41%,69.8%
O=C(S)CNC(=O)c1ccccc1,94.5%,101%,93.1%,–,89.4%,101%,79.5%,96.5%,102%,86.2%,104%,97.6%,98.7%,–,101%,105%,–
COc1ccc(-c2[nH]ncc2-c2cc3c(c(OC)c2)OCC(=O)N3)cc1,–,23.5%,36.7%,54.4%,19.8%,-4.58% (active),-2.19% (active),29.7%,27.2%,38.4%,-56.6% (active),12.6%,15.6%,13%,35.2%,23.1%,38.2%
CCOc1ccc2nc(SCc3nc4n(n3)S(=O)(=O)c3ccccc3N4C)sc2c1,–,27.7%,-9.82% (active),31.2%,35.3%,37.5%,-59.3% (active),6.82% (active),45.2%,-10.6% (active),60.8%,14%,47.3%,19.1%,28.5%,7.52% (active),-30.9% (active)
CCOC(=O)CC1C(COC(=O)NC)OC(n2cnc3c(NC(=O)Nc4ccccc4)ncnc32)C1O[Si](C)(C)C(C)(C)C (centres undefined),–,74%,94.2%,41.6%,94.9%,51.1%,57.1%,48.1%,29.1%,64.5%,49.3%,72.2%,11.7%,17.1%,-8.59% (active),31.2%,49.1%
